Source: PubChem BioAssay AID652067 (The Scripps Research Institute Molecular Screening Center, 2013)
Hit rate of the full screen: of about 370,000 compounds, about 5,400 (1.5%) were called active.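 The calls were made as follows: active = activation above the mean of all tested compounds plus 3 SD (cut at about 5.5% in these data); inactive = the rest.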 The entries come from a sample that favours actives as a whole.

tested on: DAF-12 nuclear receptor (Haemonchus contortus); assay: hcDAF-12 driven luciferase reporter activation – cell-based, luminescence, HEK293, lit1-tk-luc reporter, primary screen (AID 652067); conditions: HEK293 hcDAF-12 lit1-tk-luc reporter, at 6.8 µM, hits give high values, 0% DMSO, 100% Δ7-dafachronic acid;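 also: 100% = response to 3 µM Δ7-dafachronic acid high control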

activation, active:
CC(C)(C)C(c1nc2ccccc2[nH]1)n1c(Cc2csc3ccccc23)nc2ccccc21 (centres undefined) 6.12%, Cc1ccc(C(=O)O/N=C(\N)c2ccccn2)cc1Cl 8.22%, CC(C)C(=O)Nc1ccc2c(c1)oc1ccccc12 6.7%, O=C(CN1CCCCC1)NC(=O)Nc1ccccc1F 7.05%, COc1ccccc1OCc1nc2ccccc2s1 17.9%, NS(=O)(=O)c1ccc2nc(NC(=O)CS(=O)(=O)c3ccc(F)cc3)sc2c1 9.74%, CC(C#N)OC(=O)c1cccnc1SCC(=O)Nc1ccc2c(c1)OCO2 (centres undefined) 7.41%, Cc1c(C(C)c2ccccc2O)[nH]c2ccccc12 (centres undefined) 5.82%

activation, inactive:
CS(=O)(=O)N(CC(=O)Nc1ccc(F)cc1F)c1cccc([N+](=O)[O-])c1 -0.66%, O=C(c1ccc2c(c1)N(Cc1ccc(F)cc1)C(=O)c1ccccc1S2(=O)=O)N1CCN(c2ccccn2)CC1 -2.49%, CCOc1ccc2nc(Cl)c(C3CC(c4ccccc4)=NN3C(=O)c3cccs3)cc2c1 (centres undefined) -2.57%, CCCOc1ccc(NC(=O)CC2C(=O)N(C)C(=S)N2Cc2ccc3c(c2)OCO3)cc1 (centres undefined) -1.25%, C=CCN1C(=O)[C@@H](CC(=O)NCCCOCCCC)[C@]2(C(=O)OCC)CCCCC/C=C/12 -0.92%, CCC(=O)Nc1ccc2c(c1)C(=O)N(C)[C@H]1CC[C@H](CC(=O)NCCOC)O[C@@H]1CO2 -0.71%, c1coc(CCNc2ncnc3ccc(-c4ccc5c(c4)OCO5)cc23)c1 3.8%, CCN(CC)C(=O)CC[C@H]1CC[C@]2(CCCN(Cc3ccc(Cl)cc3)C2)O1 -0.52%, O=C(CCCCCN1C(=O)C2C3C=CC(C3)C2C1=O)Nc1ccccc1 (centres undefined) -1.48%, O=C(c1cc(-c2ccc(Cl)s2)nc2ccccc12)N1CCOCC1 -1.34%, COc1ccc(C2CC(c3ccccc3)=NN2C(=O)c2ccc(Cl)c([N+](=O)[O-])c2)cc1 (centres undefined) 0.35%, CCOC(=O)C1=C(C(=O)OCC)C2N(Cc3ccc(C#N)cc3)c3ccccc3[C@@]23C[C@@H](C(=O)OC)N(S(=O)(=O)c2ccc(F)cc2)C3=N1 (some centres undefined) 0.61%, COC(=O)[C@]12C[C@H](CC(=O)NCc3cccc4ccccc34)C(=O)N(CCc3ccc(OC)c(OC)c3)C1=C[C@H](C1CCCC1)O[C@@H]2C -3.52%, O=C1CC[C@@]23CCCN2C(=O)CCC[C@H]3[C@H]1Cc1ccccc1 -0.12%, CC1CCCCC1NC(=O)Cn1c(=O)cnc2ccccc21 (centres undefined) 0.69%, Cc1cc2nnc(SCC(=O)N3CCN(c4ccccc4)CC3)n2c(N)n1 -2.55%, Cc1cccc(C)c1NC(=O)CSc1nc2c([nH]1)c(=O)n(C)c(=O)n2C -0.94%, O=C(Nc1ccc2c(c1)OCCO2)C1c2ccccc2OCC(=O)N1Cc1ccccn1 (centres undefined) 2.69%, CCC[C@H]1C(=O)CC[C@@]23CCCN2C(=O)CCC[C@@H]13 0.52%, O=C(Cc1c[nH]c2ccccc12)N/N=C/c1cccc(F)c1 -2.14%, CC(C)CC(=O)Nc1ccc(Cc2ccncc2)cc1 0.36%, CCOC(=O)[C@]12CCCCC/C=C\1N(Cc1ccc(OC)cc1)C(=O)[C@H]2CC(=O)N1CCOCC1 4.16%, O=C(Nc1ccc(N2CCOCC2)c(Cl)c1)c1ccc(S(=O)(=O)N2CCOCC2)cc1 -2.07%, COc1ccccc1N1CCC(N2CCN(CC(C)(C)C)C(CCO)C2)CC1 (centres undefined) -0.72%, CN1C(=O)/C(=N/OC(=O)c2ccccc2Br)c2ccccc21 -0.66%, CCCc1nc2c3ccccc3ccn2c1Cc1ccccc1C(F)(F)F 5.09%, COc1ccc(-n2c(COc3ccc(C)cc3)nnc2SCC(=O)Nc2ccc(Oc3ccccc3)cc2)cc1 -2.93%, CN(C)Cc1cn(-c2ccc(-c3noc4c3C(=O)N(CC(=O)N3CCOCC3)CC4)cc2)nn1 2.44%, CN(Cc1ccccc1Cl)C(=O)C1CCC(=O)N(CCc2cccc(F)c2)C1 (centres undefined) -0.75%, O=C(CSc1nc2c(c(=O)[nH]1)CCCC2)N1CCCCC1 0.61%, CNS(=O)(=O)c1ccc(NC(=O)Nc2ccc3c(c2)OCO3)cc1 4.15%, Cc1ccc(C(=O)NCC(=O)O)s1 -0.44%, COc1ccccc1S(=O)(=O)c1c(C)cc(C)[nH]c1=O 0.35%, COc1ccc(-c2cc(-c3nnc(SCc4ccc([N+](=O)[O-])cc4)n3N)[nH]n2)cc1 -4.71%, Cc1ccc(NC(=O)Cc2cccc(F)c2)c(S(=O)(=O)N2CCOCC2)c1 -1.13%, COC(=O)[C@]12C[C@H](CC(=O)NCCCN3CCCC3=O)C(=O)N(CCc3ccc(OC)c(OC)c3)C1=C[C@H](COCc1ccccc1)O[C@@H]2C -0.83%
